Activity calls are given as the source filed them.
Assays:
[1] = tested on: Human papillomavirus type 1a protein E7 (residues 44-93); test: HPV1a E7 fragment binders on microarrays, primary screen, biochemical, small-molecule microarray, residues 44-93, 635 nm fluorescence (AID 1108); conditions: small-molecule microarray binding, fluorescence 635 nm; higher = more signal;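 note: E7 fragment applied at 1 µg/mL in TBST for 1 h at 4 C; score combines spot fluorescence with its signal to noise ratio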
[2] = modulators of HCV replicon luciferase signal, primary screen, HCV replication inhibitor project, Huh7 cells, luciferase reporter (AID 1109); conditions: 48 h, higher = more signal;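 note: huh7 hepatoma cells harbouring a luciferase neomycin HCV replicon reporter; luciferase luminescence as measure of HCV replicon replication; test concentration not given here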
[3] = target: Left-right determination factor 2 (Homo sapiens) (UniProt O00292); test: LEFTY2 binders on small-molecule microarrays, primary screen, biochemical, small-molecule microarray, 635 nm fluorescence scan (AID 1110); conditions: LEFTY2 binding, higher = more signal
[4] = target: Calmodulin-1 (Homo sapiens) (UniProt P0DP23); test: CALM1 binders on microarrays, EGTA buffer, profiling panel, biochemical, small-molecule microarray, Cy5-labelled CALM1 (AID 1111); conditions: Cy5-CALM1 binding fluorescence, higher = more signal;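 note: labelled calmodulin applied in Tris saline Tween buffer holding calcium plus EGTA and DTT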
[5] = target: Calmodulin-1 (Homo sapiens) (UniProt P0DP23); test: calcium-bound CALM1 binders on microarrays, profiling panel, artefact control for SMM control-protein annotation, biochemical, small-molecule microarray, Cy5-labelled CALM1, plus calcium (AID 1112); conditions: Cy5-CALM1 binding fluorescence, higher = more signal;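 note: score merges spot fluorescence with signal to noise from triplicate slides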
[6] = small-molecule microarray binders of probe aWnt5a, primary screen, biochemical, biotinylated probe, 635/667 nm fluorescence (AID 1113); conditions: higher = more signal;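 note: score merges 667 nm fluorescence intensity with signal-to-noise per printed feature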
[7] = small-molecule microarray binders of probe aShh, primary screen, biochemical, biotinylated probe, 635/667 nm fluorescence (AID 1114); conditions: higher = more signal;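 note: probe is biotin-labelled aShh protein from a stem cell growth factor screen; measures binding of labelled protein to compounds printed on the slide; score merges feature fluorescence at 667 nm with signal-to-noise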
[8] = small-molecule microarray binders of probe aNog, primary screen, biochemical, biotinylated probe, 635/667 nm fluorescence (AID 1115); conditions: higher = more signal;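 note: probe is biotinylated aNog protein used at 0.15 µg/mL for 1 h at 4 C; z-score combines 667 nm fluorescence of each spot with its signal to noise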
[9] = target: Torsin-1A-interacting protein 1 (Homo sapiens) (UniProt Q5JTV8); test: LAP1 binders from COS7 cell lysate, primary screen, small-molecule microarray, 635/667 nm fluorescence (AID 1116); conditions: COS7-hLAP1 lysate binding, 635 nm fluorescence, higher = more signal
[10] = target: Alpha-bungarotoxin (Bungarus multicinctus) (UniProt P60615); test: alpha-bungarotoxin binders on microarray, profiling panel, artefact control for SMM control protein annotation, biochemical, small-molecule microarray, Alexa647 label, 635/667 nm fluorescence (AID 1117); conditions: alpha-BTX-A647 binding fluorescence, higher = more signal
Albumin (Bos taurus) = Albumin (Bos taurus) (UniProt P02769); test: bovine serum albumin binders on microarray, profiling panel, artefact control for SMM control protein annotation, biochemical, small-molecule microarray, Alexa647 label, 635/667 nm fluorescence (AID 1118); conditions: BSA-A647 binding, fluorescence 635 nm, higher = more signal;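 note: score merges 667 nm emission intensity and signal-to-noise per printed compound spot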
[11] = small-molecule microarray binders of probe aXIP, primary screen, biochemical, NeuroSMM set, 635/667 nm fluorescence (AID 1119); conditions: higher = more signal, called active from +8 up or from −8 down;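 note: probe is the protein aXip251-270 applied at 1 µg/mL to compound-printed slides; binding of probe to printed compounds measured as 667 nm fluorescence plus signal to noise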
[12] = small-molecule binders of probe aNOTCH3, primary screen, biochemical, small-molecule microarray, 635/667 nm fluorescence (AID 1120); conditions: higher = more signal;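 note: probe is a biotin-tagged antibody raised against NOTCH3 rather than NOTCH3 protein; score merges spot fluorescence near 667 nm with spot signal to noise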
[13] = small-molecule binders of probe aNOTCH2, primary screen, biochemical, small-molecule microarray, 635/667 nm fluorescence (AID 1121); conditions: higher = more signal;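 note: score merges feature fluorescence read at 667 nm with its signal to noise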
[14] = target: Carbonic anhydrase 2 (Homo sapiens) (UniProt P00918); test: CAII small-molecule binders, profiling panel, biochemical, small-molecule microarray, Alexa647-labelled CAII (AID 1122); conditions: CAII-A647 binding fluorescence, higher = more signal
[15] = COS7 lysate on small-molecule microarray, probe aHis, 635 nm (AID 1123); conditions: COS7 cell lysate, fluorescence, higher = more signal;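 note: z-score combines 667nm fluorescence intensity with signal-to-noise per printed compound spot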
[16] = compound binding in COS7 lysate, probe aLAP1, primary screen, cell lysate, small-molecule microarray (AID 1124); conditions: probe aLAP1, fluorescence, higher = more signal;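 note: lysate comes from COS7 cells expressing LAP1 and is applied at 0.3 µg/mL; score merges spot fluorescence near 667 nm with signal-to-noise over triplicate slides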
Sam68 (KHDRBS1) = test: Sam68 small-molecule binders, primary screen, biochemical, small-molecule microarray, 635 nm fluorescence (AID 1125); conditions: small-molecule microarray binding, higher = more signal;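 note: score merges 667 nm channel intensity with signal to noise over triplicate slides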
[17] = tested on: Chordin-like protein 2 (CHRDL2); test: CHRDL2 small-molecule binders, primary screen, biochemical, small-molecule microarray, 635 nm fluorescence (AID 1126); conditions: small-molecule microarray binding, fluorescence 635 nm; higher = more signal;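 note: printed compound slides probed with Chrdl2 protein at 4 µg/mL for 1 h at 4 C; score merges 667 nm emission intensity with signal to noise over three replicate slides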
[18] = target: Concanavalin-A (Canavalia ensiformis) (UniProt P02866); test: ConA small-molecule binders, primary screen, artefact control for SMM control protein annotation, biochemical, small-molecule microarray, Alexa647 label, 635 nm (AID 1127); conditions: ConA-A647 binding fluorescence, higher = more signal;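 note: z combines 667 nm emission intensity with signal-to-noise across three replicate slides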
Chain of Concanavalin-A (Canavalia ensiformis) (P02866 whole entry, looked up): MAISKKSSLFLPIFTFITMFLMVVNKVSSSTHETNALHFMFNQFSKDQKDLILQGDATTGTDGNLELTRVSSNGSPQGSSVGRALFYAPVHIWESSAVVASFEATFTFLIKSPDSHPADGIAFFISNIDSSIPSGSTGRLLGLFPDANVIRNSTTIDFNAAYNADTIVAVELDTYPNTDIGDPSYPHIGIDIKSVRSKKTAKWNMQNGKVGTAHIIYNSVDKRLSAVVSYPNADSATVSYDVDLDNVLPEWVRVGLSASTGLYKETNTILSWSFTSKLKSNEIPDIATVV

Chain of Torsin-1A-interacting protein 1 (Homo sapiens) (Q5JTV8 whole entry, looked up): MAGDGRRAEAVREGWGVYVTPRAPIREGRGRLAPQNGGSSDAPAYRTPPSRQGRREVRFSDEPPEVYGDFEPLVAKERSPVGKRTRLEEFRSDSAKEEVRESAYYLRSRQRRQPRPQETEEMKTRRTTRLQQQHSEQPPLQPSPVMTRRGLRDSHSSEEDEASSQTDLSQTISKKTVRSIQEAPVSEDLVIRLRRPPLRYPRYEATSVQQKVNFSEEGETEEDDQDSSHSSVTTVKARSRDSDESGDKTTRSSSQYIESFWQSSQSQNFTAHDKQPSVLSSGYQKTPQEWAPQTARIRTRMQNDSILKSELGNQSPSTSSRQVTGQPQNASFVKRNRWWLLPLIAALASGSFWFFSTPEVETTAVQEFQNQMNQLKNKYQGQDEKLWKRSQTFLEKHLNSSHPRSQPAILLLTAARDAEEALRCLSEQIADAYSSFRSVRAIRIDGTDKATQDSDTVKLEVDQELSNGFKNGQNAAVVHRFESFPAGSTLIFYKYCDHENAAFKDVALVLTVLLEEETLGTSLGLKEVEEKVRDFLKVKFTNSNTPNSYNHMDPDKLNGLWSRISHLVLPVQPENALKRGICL
Chain of Albumin (Bos taurus) (P02769 whole entry, looked up): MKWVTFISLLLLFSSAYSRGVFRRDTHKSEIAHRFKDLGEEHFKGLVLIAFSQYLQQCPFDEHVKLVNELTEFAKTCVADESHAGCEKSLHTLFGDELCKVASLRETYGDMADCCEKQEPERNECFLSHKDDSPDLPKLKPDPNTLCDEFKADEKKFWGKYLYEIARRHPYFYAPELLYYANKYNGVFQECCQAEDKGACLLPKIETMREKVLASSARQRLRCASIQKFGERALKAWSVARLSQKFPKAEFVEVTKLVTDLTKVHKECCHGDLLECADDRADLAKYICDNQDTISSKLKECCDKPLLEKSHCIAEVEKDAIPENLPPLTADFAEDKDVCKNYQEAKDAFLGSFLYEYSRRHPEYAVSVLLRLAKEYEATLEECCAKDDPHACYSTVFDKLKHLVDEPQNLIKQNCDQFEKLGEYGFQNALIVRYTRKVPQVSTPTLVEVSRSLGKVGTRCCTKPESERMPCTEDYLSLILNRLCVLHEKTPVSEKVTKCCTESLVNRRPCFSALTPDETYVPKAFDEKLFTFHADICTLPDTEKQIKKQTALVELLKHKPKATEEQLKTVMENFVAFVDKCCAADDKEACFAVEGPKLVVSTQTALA
Chain of Alpha-bungarotoxin (Bungarus multicinctus) (P60615 whole entry, looked up): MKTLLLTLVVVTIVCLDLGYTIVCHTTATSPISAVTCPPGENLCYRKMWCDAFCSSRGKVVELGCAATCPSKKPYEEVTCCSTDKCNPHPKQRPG
Chain of Left-right determination factor 2 (Homo sapiens) (O00292 whole entry, looked up): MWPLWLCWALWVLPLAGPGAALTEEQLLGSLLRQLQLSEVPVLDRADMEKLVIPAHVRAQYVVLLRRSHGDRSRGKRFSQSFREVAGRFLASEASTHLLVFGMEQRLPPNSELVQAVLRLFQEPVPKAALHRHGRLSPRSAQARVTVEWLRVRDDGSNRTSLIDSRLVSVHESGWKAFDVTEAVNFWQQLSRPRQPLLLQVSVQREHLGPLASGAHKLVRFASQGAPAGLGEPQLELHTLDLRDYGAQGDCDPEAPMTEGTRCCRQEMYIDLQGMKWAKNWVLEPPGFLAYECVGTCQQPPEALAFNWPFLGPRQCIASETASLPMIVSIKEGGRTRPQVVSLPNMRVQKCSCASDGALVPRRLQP

Structure (SMILES)	composite z-score [1]	z-score [2]	composite z-score [3]	composite z-score [4]	composite z-score [5]	composite z-score [6]	composite z-score [7]	composite z-score [8]	composite z-score [9]	composite z-score [10]	composite z-score (Albumin (Bos taurus))	composite Z-score [11]	composite z-score [12]	composite z-score [13]	composite z-score [14]	composite z-score [15]	composite z-score [16]	composite z-score (Sam68 (KHDRBS1))	composite z-score [17]	composite z-score [18]
C=C(C(=O)CC[C@H](OC(C)=O)c1cccc(OCCO)c1)C(C)C	-0.521	-1.01	-0.728	-0.765	-0.608	-0.206	-0.117	-0.107	-0.397	1.98	-0.757	0.562 (inactive)	-0.135	-0.148	-0.382	0.409	-0.326	-0.0177	-1.23	-1.21
O=C1OCCC=C[C@H]2OC34C=CCN(c5ccc(Cl)cc5)C(=O)[C@H]3N(CCCCCO)C(=O)[C@@H]4C12 (stereo not given in full)	-0.357	0.312	-0.639	-0.262	-0.137	-0.0512	-0.0769	0.496	0.681	-0.702	0.772	0.728 (inactive)	-0.0663	-0.0714	0.873	0.848	0.281	0.25	-0.27	-1.21
COc1cc2c(cc1O)C(C)N(Cc1cc3c(cc1Br)OCO3)CC2 (stereo not given)	-1.15	-0.0195	-0.407	0.0966	0.201	-0.0944	-0.338	-0.252	0.208	-0.0712	-0.0769	2.1 (inactive)	-0.119	-0.0924	0.887	0.578	0.349	-0.309	-0.55	-0.251
C#CCNC(=O)[C@H](Cc1ccccc1)NC(=O)[C@@H](N=[N+]=[N-])C(C)C	0.902	0.965	0.69	0.222	-0.217	-0.117	-0.262	0.221	0.455	0.96	0.51	-0.197 (inactive)	-0.0431	-0.134	0.179	0.88	0.0338	1.01	0.747	0.584
COC(=O)[C@@]1(Cc2ccc(OC)cc2)[C@H]2c3cc(C(=O)N4CCCC4)n(CCc4cc5ccccc5[nH]4)c3C[C@H]2CN1C(=O)c1ccccc1	1.41	-1.85	-0.239	2.44	0.913	0.239	-0.19	2.21	2.4	1.21	1.01	1.33 (inactive)	0.353	0.213	0.587	3.04	0.816	1.31	-0.65	1.13
COc1ccccc1CN1C(=O)c2ccccc2[C@@H](C(=O)NC(C)C)[C@@H]1c1ccc(CO)cc1	0.636	-0.861	0.4	0.301	-0.508	0.236	0.14	-0.637	0.902	1.06	-0.374	-0.0458 (inactive)	0.338	0.103	0.535	2.32	1.03	1.33	0.565	1.16
COCCCNC(=O)[C@@]1(Sc2ccc(C)cc2)CC(=O)N(Cc2cc(C(F)(F)F)cc(C(F)(F)F)c2)[C@@H]1c1ccc(CO)cc1	1.07	-0.168	-0.223	0.0267	-0.683	-0.096	0.0136	-0.0069	0.156	2.13	0.734	1.14 (inactive)	0.0562	-0.0136	0.703	2.41	1.1	1.21	0.749	0.715
COc1ccc([Si](C)(C)[C@H]2[C@H](CCn3cc([C@H](O)c4ccccc4)nn3)O[C@@]3(C(=O)N(Cc4ccc(N5CCC5=O)cc4)c4ccccc43)[C@@H]2C)cc1	0.73	-0.917	0.656	-0.468	-0.217	-0.16	-0.138	-0.103	0.273	0.54	0.0383	-0.128 (inactive)	-0.0647	-0.167	0.0133	0.418	0.142	0.654	0.786	0.672
CC(C)C(=C=CC[C@@H](O)c1ccccc1OCCO)C[C@@H](O)COCc1ccccc1	0.247	-1.21	0.639	0.277	0.652	-0.128	-0.0769	0.583	0.573	-0.345	-0.111	0.477 (inactive)	-0.132	0.0363	0.813	1.37	0.641	0.773	0.0362	0.639
C=C(COC)/C(=C/C[C@@H](OC(=O)c1ccncc1)c1ccc(OCCO)cc1)c1cnc2ccccc2c1	1.3	-1.59	1.12	0.695	-0.604	0.0151	-0.167	0.827	1.66	1.5	0.646	-0.41 (inactive)	0.321	-0.0804	0.854	0.514	0.39	1.31	1.53	1.15
COc1ccc([Si](C)(C)[C@H]2[C@H](CCn3cc([C@H](O)c4ccccc4)nn3)O[C@@]3(C(=O)N(Cc4ccc(N5CCOC5=O)cc4)c4ccccc43)[C@@H]2C)cc1	-0.873	-2.21	-0.849	0.287	0.481	-0.176	-0.138	-0.1	-0.833	-0.374	-0.397	0.486 (inactive)	-0.172	-0.186	-0.586	-0.55	-1.14	-0.426	-0.586	-0.321
CCOC(=O)C[C@H]1[C@H](OC(=O)c2ccc(-c3ccccc3)cc2)[C@@H](NC(=O)c2ccc3ccccc3c2)c2cc(OCCCO)ccc2N1C(=O)c1ccc2ccccc2n1	1.18	-1.07	0.249	1.31	0.593	-0.0445	-0.112	-0.324	0.639	0.0804	0.587	0.152 (inactive)	0.178	0.0278	0.137	1.06	-0.0403	1.04	-0.0835	0.954
